Experiment [1] addresses Rap guanine nucleotide exchange factor 4 (Homo sapiens) (UniProt Q8WZA2). The experiment is described as follows: Confirmatory qHTS for antagonist of cAMP-regulated guanine nucleotide exchange factor 4 (EPAC2) (AID 1645885). Further: on the % scale 0 is the no-effect control and ±100 the full control effect; nearly all actives have a fitted effect of over 25% in size. A general note: In qHTS, concentration-response curves come from the screen itself.
A short description of experiment [2]: Viability counterscreen for agonist of constitutive androstane receptor (CAR) against the NCATS DSHEA and TCM libraries (AID 1794838).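 Further: HepG2 cells with CYP2B6 reporter and hCAR plus 0.75 µM PK11195 antagonist; potency means the concentration at half of the fitted maximal effect; cells exposed to compound for 24 h.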 The essentials: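 Multiplexed counterscreen: after 24 h compound exposure with 0.75 uM PK11195, HepG2-CYP2B6-hCAR viability was quantified fluorimetrically (CellTiter-Fluor, 405/540 nm) prior to the ONE-Glo luciferase read.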
For orientation: Counterscreens check selectivity or assay interference.

A short description of experiment [3]: HepG2 viability counterscreen (readout 2: ATP content) against the NCATS DSHEA and TCM libraries (AID 1794840).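 Further: HepG2 cells exposed to substances for about 24 h; 0% is about no effect.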 The essentials: (§1)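 After HepG2 cells attach for ~4 h, substances are added and incubated ~24 h at 37C, 5% CO2. GF-AFC fluorescence then CellTiter-Glo luminescence give protease and ATP readouts.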
The nature of experiment [4]: HepG2 viability counterscreen (readout 1: protease activity) against the NCATS DSHEA and TCM libraries (AID 1794841).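 Further: cells exposed to compounds for about 24 h before the protease read; 0% is about no effect.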 The essentials: as §1
In experiment [5] the target is Glutathione peroxidase 1 (Homo sapiens) (UniProt P07203). As to the kind of experiment: Primary qHTS Assay for Inhibitors of Recombinant Selenoprotein Glutathione Peroxidase 1 (GPX1) (AID 1845191). Further: nearly all actives have a fitted effect of over 65% in size. Further: potency means the concentration at half of the fitted maximal effect. In a few lines:
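NADPH consumption tracked by fluorescence at 340/450 nm between t=0 and t=15 min, room temperature. Final mix: 10 nM GPX1, 100 nM glutathione reductase, 1 mM GSH, 0.5 mM NADPH, 0.5 mM cumene hydroperoxide, 0.01% BSA; 30 min compound–enzyme preincubation.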

The target in experiment [6] is Phospholipid hydroperoxide glutathione peroxidase GPX4 (Homo sapiens) (UniProt P36969). As to the kind of experiment: Primary qHTS Assay for Inhibitors of Recombinant Selenoprotein Glutathione Peroxidase 4 (GPX4) (AID 1845192). Further: nearly all actives have a fitted effect of over 65% in size. On activity change, negative = inhibition: on the % scale 0 is the no-effect control and ±100 the full control effect. The essentials: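 NADPH consumption followed by fluorescence at 340/450 nm, t=0 and after 15 min at room temperature. Reaction started with cumene hydroperoxide (0.5 mM final) after 30 min compound–GPX4 preincubation; final 200 nM GPX4, 100 nM GR, 1 mM GSH, 0.5 mM NADPH.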
Sequence of Phospholipid hydroperoxide glutathione peroxidase GPX4 (Homo sapiens) (P36969 whole entry, looked up): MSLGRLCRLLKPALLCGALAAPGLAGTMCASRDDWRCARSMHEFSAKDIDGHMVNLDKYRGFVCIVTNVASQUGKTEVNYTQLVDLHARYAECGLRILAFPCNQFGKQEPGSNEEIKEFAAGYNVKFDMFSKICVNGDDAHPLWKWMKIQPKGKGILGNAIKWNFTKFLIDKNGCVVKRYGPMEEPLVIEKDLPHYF

Experiment [7] can be described thus: NCATS anti-infectives library activity on HEK293 viability as a counter-qHTS vs the C. elegans viability qHTS (AID 1745854).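 Further: HEK293 cells exposed to compounds for 24 hr before the viability read; on the % scale 0 is the no-effect control and ±100 the full control effect.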 The essentials: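 Counter-screen for cytotoxicity: HEK293, 24 hr, 37C, compounds up to 41.7 uM final (a dilution series, 1:5). Readout CellTiter-Glo luminescence, 10 min RT. Digitonin control, 83.3 uM final.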
The target in experiment [8] is Catechol O-methyltransferase (Homo sapiens) (UniProt P21964). The experiment is described as follows: Confirmatory Screen for Target Class Profiling of Small Molecule Inhibitors of Methyltransferases (AID 1745852; calls by dose curve; further: potency means the concentration at half of the fitted maximal effect; on activity change, negative = inhibition: on the % scale 0 is the no-effect control and ±100 the full control effect). The settings on record: MTase-Glo luminescence, SAH detection, recombinant enzyme; measured here: COMT max response; stronger effect = lower value.
Sequence of Catechol O-methyltransferase (Homo sapiens) (P21964 whole entry, looked up): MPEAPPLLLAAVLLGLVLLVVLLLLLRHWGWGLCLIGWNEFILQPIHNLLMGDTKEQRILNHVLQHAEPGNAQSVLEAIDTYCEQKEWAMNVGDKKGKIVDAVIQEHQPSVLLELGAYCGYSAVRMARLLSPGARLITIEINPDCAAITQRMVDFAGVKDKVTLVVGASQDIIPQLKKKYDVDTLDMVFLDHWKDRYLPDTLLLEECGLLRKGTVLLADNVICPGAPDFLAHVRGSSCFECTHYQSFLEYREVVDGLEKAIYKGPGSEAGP
Experiment [9] addresses Guanidinoacetate N-methyltransferase (Homo sapiens) (UniProt Q14353). Described as above. The settings on record: MTase-Glo luminescence, SAH detection, recombinant enzyme; activity change, negative = inhibition: at 57.3 µM (top of the series).
Experiment [10] has as its target Nicotinamide N-methyltransferase (Homo sapiens) (UniProt P40261). Described as above. The settings on record: MTase-Glo luminescence, SAH detection, recombinant enzyme; measured here: NNMT max response; stronger effect = lower value.
The target of experiment [11] is Phenylethanolamine N-methyltransferase (Homo sapiens) (UniProt P11086). The experiment is described as above. The note with it: MTase-Glo luminescence, SAH detection, recombinant enzyme; measured here: PNMT max response; stronger effect = lower value.
Sequence of Phenylethanolamine N-methyltransferase (Homo sapiens) (P11086 whole entry, looked up): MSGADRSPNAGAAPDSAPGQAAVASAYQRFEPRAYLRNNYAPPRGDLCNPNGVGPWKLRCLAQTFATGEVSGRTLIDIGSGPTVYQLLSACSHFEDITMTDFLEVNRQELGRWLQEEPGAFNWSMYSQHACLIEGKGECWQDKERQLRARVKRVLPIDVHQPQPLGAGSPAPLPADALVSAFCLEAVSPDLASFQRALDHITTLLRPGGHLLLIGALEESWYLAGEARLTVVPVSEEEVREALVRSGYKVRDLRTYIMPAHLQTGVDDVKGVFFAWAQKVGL
Experiment [12] deals with Luciferin 4-monooxygenase (Photinus pyralis) (UniProt P08659). The experiment is described as follows: Primary firefly luciferase (FLuc) qHTS assay for identification of artifact compounds. (AID 1845220). Further: nearly all actives have a fitted effect of over 60% in size.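 On activity change, negative = inhibition: plate controls were DMSO vehicle for no effect and no enzyme for full effect.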 In a few lines: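 FLuc 10 nM; luciferin 10 uM; ATP 10 uM; Tris-acetate pH 7.6, Mg-acetate 10 mM; 15 min RT preincubation; 5 min reaction; luminescence.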
Experiment [13] is described as follows: Primary fluorescence-based thiol-reactive (MSTI) qHTS assay for identification of artifact compounds. (AID 1845221).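 Further: thiol-reactive compounds lower the probe fluorescence signal; nearly all actives have a fitted effect of over 65% in size.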 The essentials:
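Probe: MSTI 4 uM, PBS pH 7.4, 2% DMSO. Incubation 1 h, RT, light-protected. Readout fluorescence 525/598 nm.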

Experiment [14] relates to Nanoluciferase (engineered Oplophorus gracilirostris luciferase). The experiment is described as follows: Primary Nanoluciferase (NLuc) qHTS assay for identification of artifact compounds. (AID 1845222).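 Further: NLuc secreted into diluted conditioned medium of S16 cells; 0% = DMSO and -100% = no enzyme.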 In a few lines: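 NLuc from S16 cell medium (1:55) plus test compounds, 15 min, room temperature. Luminescence after Nano-Glo (1:100) addition, 5 min.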
The nature of experiment [15]: NCATS anti-infectives library activity on the primary C. elegans qHTS viability assay (AID 1745855; calls by dose curve; further: potency means the concentration at half of the fitted maximal effect). The essentials: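 GFP read-out by 488 nm laser cytometry at day 0, 3 and 7, gated on object perimeter, area and peak intensity, scored viability of PE254-GFP-FLuc worms exposed to compound in S medium with bacterial capsules at 21 °C.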

Results filed as inconclusive are left out. The source made the active and inactive calls. Unless noted, the call rests on the fitted dose curve; in most records, active means well fitted curve in the direction sought with a large enough effect; inconclusive means small, poorly fitted or top-dose-only effect, or another doubt; inactive means no such curve, though single readings can be large; an effect the other way counts as inactive or inconclusive.

Sequence of Glutathione peroxidase 1 (Homo sapiens) (P07203 whole entry, looked up): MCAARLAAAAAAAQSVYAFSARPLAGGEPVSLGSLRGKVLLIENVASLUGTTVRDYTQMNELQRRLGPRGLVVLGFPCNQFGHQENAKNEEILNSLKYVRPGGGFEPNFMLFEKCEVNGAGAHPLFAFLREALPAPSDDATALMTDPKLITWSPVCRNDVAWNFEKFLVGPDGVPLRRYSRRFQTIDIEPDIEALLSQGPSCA
Sequence of Nicotinamide N-methyltransferase (Homo sapiens) (P40261 whole entry, looked up): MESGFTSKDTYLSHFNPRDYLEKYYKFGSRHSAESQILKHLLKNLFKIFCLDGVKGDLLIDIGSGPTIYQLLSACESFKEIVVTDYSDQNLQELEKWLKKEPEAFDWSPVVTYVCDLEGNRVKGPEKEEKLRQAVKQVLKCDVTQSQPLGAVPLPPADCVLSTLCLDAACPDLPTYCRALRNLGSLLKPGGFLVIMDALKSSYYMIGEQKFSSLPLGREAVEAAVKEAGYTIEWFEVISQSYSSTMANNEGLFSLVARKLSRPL
Sequence of Rap guanine nucleotide exchange factor 4 (Homo sapiens) (Q8WZA2 whole entry, looked up): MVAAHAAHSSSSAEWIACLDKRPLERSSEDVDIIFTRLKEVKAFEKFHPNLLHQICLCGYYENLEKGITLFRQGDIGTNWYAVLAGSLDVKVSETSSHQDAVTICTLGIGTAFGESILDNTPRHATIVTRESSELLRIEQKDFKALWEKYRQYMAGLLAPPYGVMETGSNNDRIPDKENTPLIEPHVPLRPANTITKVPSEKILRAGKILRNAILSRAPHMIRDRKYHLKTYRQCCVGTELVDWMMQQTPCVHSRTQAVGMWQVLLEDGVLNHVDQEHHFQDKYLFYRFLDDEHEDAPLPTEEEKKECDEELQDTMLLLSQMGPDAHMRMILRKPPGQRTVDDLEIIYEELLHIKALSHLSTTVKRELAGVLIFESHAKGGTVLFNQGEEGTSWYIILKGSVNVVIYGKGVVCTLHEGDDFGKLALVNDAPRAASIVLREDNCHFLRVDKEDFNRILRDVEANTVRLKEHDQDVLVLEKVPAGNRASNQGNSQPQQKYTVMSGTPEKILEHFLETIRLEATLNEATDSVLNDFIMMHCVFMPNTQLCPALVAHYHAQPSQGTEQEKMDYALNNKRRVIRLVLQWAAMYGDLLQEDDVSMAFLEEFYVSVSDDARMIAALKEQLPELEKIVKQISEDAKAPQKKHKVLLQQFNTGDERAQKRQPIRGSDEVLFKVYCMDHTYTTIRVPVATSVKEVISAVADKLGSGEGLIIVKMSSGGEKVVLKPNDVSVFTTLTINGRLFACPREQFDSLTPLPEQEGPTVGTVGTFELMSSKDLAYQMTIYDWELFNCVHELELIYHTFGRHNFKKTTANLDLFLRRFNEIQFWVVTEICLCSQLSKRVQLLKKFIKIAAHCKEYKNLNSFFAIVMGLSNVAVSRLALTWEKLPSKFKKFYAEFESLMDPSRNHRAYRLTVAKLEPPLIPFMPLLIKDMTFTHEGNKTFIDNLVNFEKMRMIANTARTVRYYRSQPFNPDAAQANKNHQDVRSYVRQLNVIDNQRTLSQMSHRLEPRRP

Take `Cc1cc2nc3c(=O)[nH]c(=O)nc-3n(CC(O)C(O)C(O)CO)c2cc1C` (stereo unspecified): the Potency entry in [1], in experiment [5] and in experiment [6] was “inactive” in each case. The Potency in experiment [2] is 25.1 µM (active). Besides, the outcome in experiment [3] and in experiment [4] was “inactive” each time.
As to `Cc1ccc2c(=O)c3cccc(CC(=O)O)c3oc2c1C`, the outcome in experiment [7] is “inactive”. The Potency entry in [5] and in [6] was “inactive” throughout.
Turning to `CCN1CCC(n2cc(CNc3cc(Cl)c4ncc(C#N)c(Nc5ccc(F)c(Cl)c5)c4c3)nn2)CC1`, the values for the activity in experiment [8], in experiment [10] and in experiment [11] were -89.7%, -81.6% and -91.4%, respectively. In addition, the Potency in experiment [9] is 10.8 µM (active); in experiment [5], 1.15 µM (active). Besides, the Potency entry in [6], in [12], in [13] and in experiment [14] was “inactive” each time.
With `NS(=O)(=O)c1ccc(Nc2nc(OCC3CCCCC3)c3[nH]cnc3n2)cc1`, the activity was -14.9% in [8], -73.9% in experiment [10] and -14.7% in experiment [11]. For the same molecule, the activity change, negative = inhibition in [9] is -2.65%. For the same molecule, the Potency result in experiment [5], in experiment [12] and in experiment [13] was “inactive” in each case.
Regarding `Cc1ccc2c(c1)c1c(n2CCc2ccc(C)nc2)CCN(C)C1`, the figures for the activity in [8], in experiment [10] and in experiment [11] were -6.68%, -13.3% and -2.48%, respectively. Further, the activity change, negative = inhibition in experiment [9] is -3.88%. In addition, the Potency entry in experiment [5], in experiment [6], in experiment [12], in experiment [13] and in experiment [14] was “inactive” in each case.
For the molecule `COc1cc2c(cc1Cc1cccc(Cl)c1F)c(=O)c(C(=O)O)cn2[C@H](CO)C(C)C`, the outcome in experiment [7] is “inactive”. Also, in experiment [5], the Potency result is “inactive”.
Turning to `CNC1CCC(N(Cc2cccc(-c3ccncc3)c2)C(=O)c2sc3ccccc3c2Cl)CC1` (stereo unspecified), the activity is -14.8% in experiment [8], -65.2% in [10] and -20.3% in [11]. The activity change, negative = inhibition in experiment [9] is -1.13%. Besides, the Potency entry in experiment [5], in experiment [6], in experiment [12], in [13] and in experiment [14] was “inactive” throughout.
With `CC1(COc2ccc3c(c2)ncn3-c2ccc3cccc(N4CCC(N)CC4)c3n2)COC1`, the activity in experiment [8] is -30.2%; in experiment [10], -29.9%; in experiment [11], -30.6%. Also, in [9], the Potency is 42.9 µM (active). For the same molecule, the Potency result in experiment [5], in experiment [6], in experiment [12] and in [13] was “inactive” each time.
For `COc1ccc2ccc(=O)oc2c1CC=C(C)C`, in experiment [7], the outcome is “inactive”.
The same measure, in the same setting: the same measure for `CN(C)CCN(Cc1ccc(Cl)cc1)c1ccccn1`: “inactive”.
`Cc1ccc(S(=O)(=O)OCC(=O)Nc2ccc(C(=O)O)c(O)c2)cc1`: in experiment [7], the outcome was “inactive”. Besides, in experiment [15], the Potency is 12.9 µM (active). Further, the Potency entry in experiment [5] is “inactive”.
In the case of `CC(C)[C@H](O)C(=O)N[C@@H](C)C(=O)N[C@@H]1C(=O)N(C)CCc2ccccc21`, the outcome in experiment [7] is “inactive”. For the same molecule, the Potency result in [5] and in experiment [6] was “inactive” each time.

These data come from PubChem BioAssay (NCATS).
